High-throughput results from PubChem.
DRD3 agonist: activates the human D3 dopamine receptor | P35462 | D3R DiscoveRx beta-arrestin cells, luminescence, 90 min | max activation, % | 0.58% of 410,000 active; in the data active = max activation above about 30%; note: 0% is about no effect
Target sequence (P35462 whole entry, looked up): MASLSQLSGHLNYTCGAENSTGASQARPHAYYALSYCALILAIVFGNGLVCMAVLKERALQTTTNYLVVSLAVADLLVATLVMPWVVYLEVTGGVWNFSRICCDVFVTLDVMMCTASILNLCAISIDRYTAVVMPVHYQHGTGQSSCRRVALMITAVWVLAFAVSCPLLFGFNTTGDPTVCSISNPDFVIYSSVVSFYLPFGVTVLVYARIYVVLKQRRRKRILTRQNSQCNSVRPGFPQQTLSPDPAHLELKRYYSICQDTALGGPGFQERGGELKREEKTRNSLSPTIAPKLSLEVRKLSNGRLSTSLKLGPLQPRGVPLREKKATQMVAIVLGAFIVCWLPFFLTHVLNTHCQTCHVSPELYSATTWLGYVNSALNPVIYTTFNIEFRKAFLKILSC
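Cells at 1500/well, incubated overnight, then treated with pinned compounds (dopamine as control) for 90 min at 37 degrees C. DiscoveRx reagent added for 30 - 60 minutes at room temperature; luminescence read.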
D3 antag: blocks the human D3 dopamine receptor | AID 652054 | D3R cells, DiscoveRx beta-arrestin luminescence, antagonist mode; active compounds read low | P35462 | max response, negative = inhibition, % | 2.5% of 360,000 active; in the data active = max response below about -50%; inconclusive = no clear call, values can overlap the other calls; note: % is set by controls: 0 for no effect and ±100 for the full control effect
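Cells expressing the human receptor were seeded at 1500 cells/well, incubated overnight at 37 degrees C in 5% CO2, then exposed to library compounds with dopamine controls for 90 minutes at 37 degrees C before luminescent detection.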
ATXN2 expr inh: ATXN2 expression inhibition. HEK-293 ATXN2-luciferase reporter, luminescence, 24 h. Potency, µM (doses to about 57 µM), without a hit: top-dose activity change, negative = inhibition, hits mostly inhibitors. 0.72% of 360,000 active. AID 1745845; note: potency is the fitted concentration of half-maximal effect; % is set by controls: 0 for no effect and ±100 for the full control effect; nearly all actives have a fitted effect of over 55% in size
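ATXN2-luciferase reporter cells (luciferase flanked by upstream and downstream ATXN2 gene portions) were treated 24 h at 37 °C with compounds at up to 57 uM. SteadyGlo luminescence gave expression; GF-AFC fluorescence gave viability.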
a7 integrin act: activates integrin-mediated alleviation for muscular dystrophy. AID 624291. alpha7betagal myoblasts, beta-gal FDG fluorescence, 48 h. 0.064% of 350,000 active. Potency, µM (doses to about 38.3 µM), inactives show at the top dose activation, usual class: activators;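 note: potency is the fitted concentration of half-maximal effect; 100% = response of the positive control SU9516; nearly all actives have a fitted effect of over 60% in size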
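alpha7betagal+/- myoblasts (passage 13, 250/well) treated 48 h at 37C with compounds at 1:260 dilution of DMSO stock. Lysed, then beta-galactosidase activity read as FDG fluorescence (ex 480/em 540) after 30 min, with pre-read for autofluorescence.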
ATXN viability: viability counter-screen for ATXN expression inhibitors; S2 cells (HEK-293 line with an ATXN2-luciferase reporter) viability, CellTiter-Fluor protease fluorescence, 24 h; Potency, µM (top dose mostly 56.7 µM), usual class: cytotoxic; 0.49% of 400,000 active; note: potency is the fitted concentration of half-maximal effect; nearly all actives have a fitted effect of over 40% in size
IL-1B inflam inh: inhibitors of inflammasome signaling (IL-1 beta secretion); THP-1 LPS/ATP IL-1B secretion, AlphaLISA, 16 h; active compounds read low; activity change, % at 57.5 µM; 4.7% of 360,000 active; AID 743279; in the data active = activity change below about -50%; inconclusive = mostly about -30% to -49%; note: % is set by controls: 0 for no effect and ±100 for the full control effect
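Secreted IL-1B measured by AlphaLISA bead assay after 16 h compound exposure of THP-1 cells; compounds (final up to 57.5 uM) added 1 h before LPS (250 ng/mL) and ATP (1.25 mM) stimulation; lower signal means less secretion.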
Numbers without * were called inactive; ! = repeats disagree; [ ] = another dose, or the depositor's remark. This is a sample that favours compounds with a hit; in the whole collection about 7% have one here. Unless noted, calls come from the whole dose curve; as a rule, active = well fitted curve in the direction sought with a large enough effect; inconclusive = small, poorly fitted or top-dose-only effect, or another doubt; inactive = no such curve, though single readings can be large; an effect the other way counts as inactive or inconclusive.

For CCOC(=O)C1C(=O)C=C(/C=C/c2ccccc2)CC1c1ccc(Cl)cc1 (stereo not drawn) the results were DRD3 agonist -24, D3 antag -17, ATXN2 expr inh -25%, a7 integrin act -1%, ATXN viability inactive and IL-1B inflam inh -26.
`Cc1cccc(N2CCN(CC(O)COCc3cccs3)CC2)c1C` (stereo not drawn) gave DRD3 agonist 58*, D3 antag -6, ATXN2 expr inh 5%, a7 integrin act 5%, ATXN viability inactive and IL-1B inflam inh inconclusive.
COc1ccc(OC)c(CN2CCCC(C(=O)c3ccccc3SC)C2)c1 (stereo not drawn) was read as DRD3 agonist -9, D3 antag inconclusive, ATXN2 expr inh inconclusive, a7 integrin act -35%, ATXN viability inconclusive and IL-1B inflam inh -68*.
For FC(F)(F)c1nc2ccccc2n2c(-c3ccc(Cl)cc3Cl)nnc12 the results were DRD3 agonist -5, D3 antag 0, ATXN2 expr inh -17%, a7 integrin act -17%, ATXN viability inactive and IL-1B inflam inh -4.
`CC(=O)Oc1ccc(/C=N/NC(=O)CCSc2ccccc2)cc1` gave DRD3 agonist -2, D3 antag -7, ATXN2 expr inh -2%[11.3 µM], a7 integrin act 1%, ATXN viability inactive and IL-1B inflam inh 48.
O=C(NC1CCSc2ccccc21)c1cccc(OC(F)F)c1 (stereo not drawn) was read as DRD3 agonist 21, D3 antag 27, ATXN2 expr inh 23%, a7 integrin act 14%, ATXN viability inactive and IL-1B inflam inh -11.
`N#CC1=C(N)OC2=C(C(=O)CCC2)C1c1ccc(OC(=O)N2CCOCC2)cc1` (stereo not drawn) gave DRD3 agonist 0, D3 antag -80*, ATXN2 expr inh -2%, a7 integrin act 5%, ATXN viability inactive and IL-1B inflam inh -2.
O=C(COc1ccc(S(=O)(=O)N2CCCC2)cc1)N1CCCCC1 was read as DRD3 agonist 2, D3 antag 22, ATXN2 expr inh 15%, a7 integrin act 4%, ATXN viability inactive and IL-1B inflam inh -4.
For Cc1cc(=O)c(C(=O)Nc2cccc(C(=O)NC3CC3)c2)nn1-c1ccccc1Cl the results were DRD3 agonist 2, D3 antag 7, ATXN2 expr inh -1%, a7 integrin act 36%, ATXN viability inactive and IL-1B inflam inh -54*.
Cc1ccc([C@H]2N[C@]3(CCCN(Cc4ccc(C(F)(F)F)cc4)C3=O)[C@H]3C(=O)N(Cc4ccccc4)C(=O)[C@@H]23)cc1 was read as DRD3 agonist -9, D3 antag -6, ATXN2 expr inh -8%, a7 integrin act 14%, ATXN viability inactive and IL-1B inflam inh -70*.
CCCCCc1cc(=O)oc2c(C(CCN(CC)CC)c3cc(OC)c(OC)c(OC)c3)c(OC)cc(OC)c12 (stereo not drawn) was read as DRD3 agonist -35, D3 antag -6, ATXN2 expr inh inconclusive, a7 integrin act -47%, ATXN viability 32µM* and IL-1B inflam inh inconclusive.
Screening Cc1noc(C)c1CN(C(=S)NC(C)C)c1ccccc1 returned DRD3 agonist -7, D3 antag -8, ATXN2 expr inh -15%, a7 integrin act 2%, ATXN viability inactive and IL-1B inflam inh 36.
Screening COc1ccccc1CN(Cc1cc2cc(C)ccc2[nH]c1=O)Cc1nnnn1CC1CCCO1 (stereo not drawn) returned DRD3 agonist -11, D3 antag inconclusive, ATXN2 expr inh -29%, a7 integrin act 11%, ATXN viability inactive and IL-1B inflam inh -63*.
`Cc1ccc(-n2c(C)cc(C(=S)N3CCOCC3)c2C)cc1C` gave DRD3 agonist -16, D3 antag -16, ATXN2 expr inh -19%, a7 integrin act -35%, ATXN viability inactive and IL-1B inflam inh -67*.
`O=C(Nc1cccc2ncccc12)c1ccc(Cl)cc1` gave DRD3 agonist 1, D3 antag 10, ATXN2 expr inh -11%, a7 integrin act -23%, ATXN viability inconclusive and IL-1B inflam inh -6.
`O=C(NC1=C(Nc2ccc(Cl)cc2)C(=O)c2ccccc2C1=O)c1ccccc1` gave DRD3 agonist 2, D3 antag -30, ATXN2 expr inh -10%, a7 integrin act 0%, ATXN viability inconclusive and IL-1B inflam inh inconclusive.
For COc1cccc(NC(=O)CSCc2n[nH]c(=O)[nH]2)c1 the results were DRD3 agonist -6, D3 antag -12, ATXN2 expr inh -12%, a7 integrin act 21%, ATXN viability inactive and IL-1B inflam inh 11.
